Screening results deposited in PubChem by SRMLSC.
An excerpt weighted towards active compounds, which were near 6.8% of everything screened.
A340 absorber = absorbance at 340 nm. compound absorbance at 340 nm, fold over control. fold change at 10 µM. 65,000 tested, under 10 active;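 active = at 10 µM dose, initial 340 nm absorbance at least 2 fold that of control wells; inactive = change under 2 fold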;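 also: initial absorbance extrapolated from kinetic A340 decline of NADH oxidation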
NADH enzymes = inhibitors of enzymes used to reach an NAD/NADH endpoint | coupled PK/LDH NADH assays, four targets | IC50, µM (doses to about 10 µM) | actives 0.02% (n = 65,000) | AID 774;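 active = single-dose screening hits from any of four coupled enzyme assays that gave an IC50 when retested across doses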;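 also: the DPM-DC format reads NADH fluorescence rather than 340 nm absorbance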
Autofluor 339 = intrinsic fluorescence of library compounds, ex339/em460 – biochemical, MLSMR library, data from DPM-DC assay, artefact control, profiling panel; AID 709; compound autofluorescence, ex339/em460 nm, NADH buffer; active compounds read high; 1 = no-compound wells, NADH background; actives 5.5% (n = 65,000); fluorescence fold increase at 10 µM;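 active = at 10 µM, mean starting fluorescence two-fold or more over control wells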;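 also: signal is the first read of a kinetic run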
DPM-DC inhibit = blocks S. pneumoniae diphosphomevalonate decarboxylase. purified DPM-DC, PK/LDH coupled NADH fluorescence. calls only at 10 µM. actives 0.49% (n = 65,000). AID 556;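 active = the 320 compounds with the highest percent inhibition in the single-dose primary screen, excluding strongly autofluorescent ones, cut at about 32% in these data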;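 also: kinetic rate of NADH fluorescence loss reporting ADP formed by the decarboxylase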
MK inhibit = inhibitors of Streptococcus pneumoniae mevalonate kinase; purified MK, PK/LDH-coupled NADH absorbance 340 nm; inhibition, % at 10 µM; actives 0.48% (n = 65,000); AID 555;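 active = ranked among the strongest by inhibition in the single 10 µM screen, a fixed top-ranked set picked for dose follow-up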
Spn PMK inh = blocks S. pneumoniae phosphomevalonate kinase | actives 0.49% (n = 65,000) | inhibition, % at 10 µM | purified PMK, PK/LDH-coupled NADH absorbance 340 nm;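 active = top-ranked compounds by inhibition in the single 10 µM screen, taking a fixed number of the strongest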
Large screens that a line does not name were inactive.

COc1ccccc1CN(Cc1nc2ccccc2c(=O)[nH]1)C(=O)Nc1ccccc1	none
COc1ccccc1-c1cc(C(=O)Nc2ccc(F)cc2F)no1	Autofluor 339 2.12
COc1cc(C(=O)Nc2ccc(-c3nc4cc(C)ccc4o3)c(O)c2)cc(OC)c1OC	Autofluor 339 4.7 (not shown: DPM-DC inhibit)
Brc1ccccc1-c1nnc2sc(Cc3ccccc3)nn12	none
CCOC(=O)C1CCN(c2cc(=O)n(Cc3ccc(F)cc3)c(=O)[nH]2)CC1	none
Nc1ccc[n+](Cc2ccccn2)c1	Autofluor 339 2.1
Cc1csc(NC(=O)c2ccccc2O)n1	Autofluor 339 3.85 (not shown: DPM-DC inhibit)
Cc1sc2nc3ccc(N4CCCCC4)nn3c(=O)c2c1C	Autofluor 339 2.44
CCCCN(Cc1cc2cc(OC)ccc2[nH]c1=O)C(=O)COc1ccccc1	none
CC(C)N=c1cc2n(-c3ccc(Cl)cc3)c3ccccc3nc-2cc1Nc1ccc(Cl)cc1	DPM-DC inhibit active
O=C(Nc1ccccc1)C1CC=CCC1C(=O)OCC1CCCO1 (centres undefined)	none
CCN1CCN(c2cc3c(cc2F)c(=O)c(C(=O)O)cn3C2CC2)CC1	Autofluor 339 2.2 (not shown: DPM-DC inhibit)
N#Cc1nc(-c2ccccc2Cl)oc1NCc1ccco1	none
COCc1c(C(=O)OCC(=O)N2c3ccccc3NC(=O)C2(C)C)oc2ccccc12	none
Cc1c(Cc2ccccc2)c(=O)oc2c(CN(C)C)c(O)c(Cl)cc12	Autofluor 339 3.77 (not shown: DPM-DC inhibit)
O=C(c1ccc(N2CCCCS2(=O)=O)cc1)N1CCN(c2ccc(N3CCOCC3)nn2)CC1	Autofluor 339 2.1 (not shown: DPM-DC inhibit)
O=C(NCc1ccco1)c1cc2sccc2n1Cc1ccccc1	none
Cc1ccc(-c2cn3cccnc3n2)cc1NC(=O)c1ccc(Br)o1	Autofluor 339 3.5 (not shown: DPM-DC inhibit)
CCOc1cc2[nH]c(=O)n(CC3CCC(C(=O)NC(C)CC)CC3)c(=O)c2cc1OCC (centres undefined)	Autofluor 339 2.73
Cc1ccc2[nH]c(=O)c(CN(Cc3ccc4c(c3)OCO4)Cc3nnnn3Cc3ccco3)cc2c1	none
COc1ccc(-c2nc(C#N)c(NCc3ccc(C)cc3)o2)cc1OC	Autofluor 339 2.1 (not shown: DPM-DC inhibit)
Cc1ccc(S(=O)(=O)c2c(N)n(CCN3CCOCC3)c3nc4ccccc4nc23)cc1C	Autofluor 339 4.9 (not shown: DPM-DC inhibit)
N#Cc1c(N)nc2c(c1-c1ccncc1)CCCC2	Autofluor 339 3.2
CC1(C)Cc2nc3sc4c(N(CCO)CCO)ncnc4c3cc2CO1	Autofluor 339 2.3 (not shown: DPM-DC inhibit)
Cc1nc(NC(=O)CSc2nc3cccnc3n2Cc2ccccc2)sc1C	none
CCN1C(=O)c2cccc3c(S(=O)(=O)NCCCN4CCOCC4)ccc1c23	Autofluor 339 3.9
O=C(O)[C@@H](c1ccccc1)N1Cc2ccccc2C1=O	MK inhibit 72.0
COc1cccc(-n2c(=O)[nH]cc(C(=O)Nc3ccc(NC(C)=O)cc3)c2=O)c1	none
Cc1csc2ncc(C(=O)Nc3ccon3)c(=O)n12	Autofluor 339 4.8 (not shown: DPM-DC inhibit)
CC1CCN(CC(=O)N2c3ccccc3CCc3ccccc32)CC1	none
O=C(CNC(=O)c1cnccn1)Nc1ccc(F)c(F)c1F	none
Nc1nnc(CSCc2ccc(F)cc2)s1	none
O=C(CSc1n[nH]c(-c2ccccc2)n1)c1ccc(O)c(O)c1	none
Cc1nn(CCc2nn[nH]n2)c2nc(C(F)(F)F)cc(C(F)(F)F)c12	Autofluor 339 4.96 (not shown: DPM-DC inhibit)
COc1ccccc1OCc1nc(Cc2ccc(Cl)cc2)no1	none
CC(C)(C)c1[nH]nc2c1C(Cc1ccccc1)C(C#N)=C(N)O2 (centres undefined)	none
Cc1cc(N2CCCCCC2)nc(-c2ccccc2O)n1	Autofluor 339 3.8 (not shown: DPM-DC inhibit)
CCOC(=O)c1[nH]c2ccc(OC)cc2c1NC(=O)CCN1CCCC(C)C1 (centres undefined)	Autofluor 339 2.2 (not shown: DPM-DC inhibit, MK inhibit)
Cc1nn2c3c(cnc2c1-c1ccccc1)C(=O)CCC3	none
CCOC(=O)c1c(C)nc2ccccn12	none
Cc1cc(NCCN2CCOCC2)n2ncc(-c3ccccc3)c2n1	none
Cc1cc(C)cc(N2C(=O)C3C4C=CC(C4)C3C2=O)c1 (centres undefined)	none
CCOc1ccc2[nH]c(=O)c(CN(CCOC)C(=O)N3CCOCC3)cc2c1	Autofluor 339 3.01 (not shown: DPM-DC inhibit)
COc1cccc(CNc2nc3nc(C)c(Cl)c(C)n3n2)c1	Autofluor 339 2.3 (not shown: DPM-DC inhibit)
CCCCCCc1ccc(OCC(=O)O)cc1OCC(=O)O	none
COCCSc1ccccc1C(=O)NCC1CCCO1 (centres undefined)	none
Cn1nc(-c2ccc(N3CCOCC3)c(NC(=O)COc3ccccc3)c2)c2ccccc2c1=O	none
Cc1ccc2cc(C#N)c(N3CCCN(C(=O)C4CCCO4)CC3)nc2c1 (centres undefined)	Autofluor 339 2.31
CC12CCC(C(=O)N3CCN(c4ccccc4)CC3)(CC1=O)C2(C)C (centres undefined)	none
CC(C)OC(=O)CSc1nc(N)c(C#N)c(-c2cccs2)c1C#N	none
CCOc1cc2[nH]c(=O)n(CCCC(=O)NCc3ccco3)c(=O)c2cc1OCC	Autofluor 339 2.3
CCOC(=O)C1=C(C)N(c2ccccc2)C(=O)C1CC(=O)O (centres undefined)	none
CCOc1ccc2[nH]c(C)cc(=O)c2c1	none (not shown: DPM-DC inhibit)
CCCn1nc(-c2ccccc2)c2nc3ccccc3nc21	Autofluor 339 2.4
CC(=O)Nc1nnc(-c2ccc3c(c2)CCCC3)o1	none
C=C1CC2C=C(NC(C)=O)CC(C1)C2 (centres undefined)	none
O=C(NCc1ccccn1)C(C(=O)c1ccc(F)cc1)n1ccccc1=O (centres undefined)	none
O=C(NC1CCCC1)c1cnn2c(C(F)(F)F)cc(-c3ccco3)nc12	Autofluor 339 2.92
CC(C)OC(=O)CC(=O)CSc1nc2c(cc1C#N)CCCC2	Autofluor 339 3.7 (not shown: DPM-DC inhibit)
CCOc1ccc(CC(=O)N2CCN(c3ccc(N4CCOCC4)nn3)CC2)cc1OCC	Autofluor 339 2.1 (not shown: DPM-DC inhibit)
CCOc1ccc2[nH]c(=O)c(CN(Cc3ccc(F)cc3)C(=O)N3CCCC3)cc2c1	Autofluor 339 2.8
Cc1nc2nc(-c3cccnc3)nn2c(C)c1Cl	none
C=CCn1c(NC(=O)c2ccco2)c(S(=O)(=O)c2ccccc2)c2nc3ccccc3nc21	Autofluor 339 3.81 (not shown: DPM-DC inhibit)
CCOCCOCN(C#N)c1nc(OC)nc(N(C)C)n1	none
OCC#Cc1cnc2ccccc2c1	none
COc1ccc(OC)c(-c2cc(C(=O)Nc3c(C)nn(Cc4ccccc4)c3C)no2)c1	none
COC(=O)C1=C(CSCc2ccco2)NC(=O)NC1c1cc(C)ccc1C (centres undefined)	none
COc1ccc(-n2cnnc2SCC(=O)c2ccc(S(=O)(=O)N3CCOCC3)cc2)cc1	none
CCCC(=O)Nc1nn(CCC)c2nc3ccccc3cc12	none
Cc1cccn2c(=O)c3cc(C(=O)NC(C)C)c(=N)n(Cc4ccncc4)c3nc12	Autofluor 339 3.7 (not shown: DPM-DC inhibit)
